Source: PubChem BioAssay (NCATS)
Inconclusive results are not listed. Unmarked numbers belong to inactive results. The source made the active and inactive calls. Calls follow the shape of the dose curve; as a rule, active = well fitted curve in the direction sought with a large enough effect; inconclusive = small, poorly fitted or top-dose-only effect, or effect the other way, or another doubt; inactive = no such curve, though single readings can be large or run the other way.

Test: DH5-alpha competent E. coli microbial cell viability qHTS against the NCATS CANVASS Library (AID 1347377); as to viability signal change, negative = cytotoxic: 0% is about no effect
Settings: BacTiter-Glo ATP luminescence, overnight; series mostly up to 46.1 µM; viability signal change, negative = cytotoxic: at the top concentration
Text: Natural products and their derivatives continue to be wellsprings of nascent therapeutic potential. However, many laboratories have limited resources for biological evaluation, leaving their previously isolated or synthesized compounds largely or completely untested. To address this issue, the Canvass library of natural products was assembled (https://tripod.nih.gov/canvass), in collaboration with academic and industry researchers, for quantitative high-throughput screening (qHTS) across a diverse set of cell-based and biochemical assays. The pure (>85% purity by liquid chromatography/mass spectrometry [LC/MS]) Canvass library of 346 natural products were submitted by 45 academic laboratories and companies around the world. We collected pure natural products to circumvent deconvolution and structure elucidation due to time and resource limitations. The library was formatted into 1536-well plates and evaluated in 50 qHTS (in an 11-pnt concentration series) bioassays with broad scope of disease-relevant mechanisms. The resulting data set from 50 different assays was then systematically analyzed to identify overall trends and specific natural products with interesting biological activities. Reported herein are the results of each individual qHTS and their corresponding assay protocol. The BacTiter-Glo microbial cell viability assay is a homogeneous method for determining the number of viable bacterial cells in culture based on quantitation of the ATP present. ATP is an indicator of metabolically active cells. The homogeneous assay procedure involves adding a single reagent (BacTiter-GloTM Reagent) directly to bacterial cells in medium and measuring luminescence. National Center for Advancing Translational Sciences (NCATS), Rockville, MD National Institute of Health (NIH), Bethesda, Maryland
DH5-alpha competent E.coli cytotoxicity protocol: 1. In a 1536 well, tissue culture treated white solid bottom plates (Greiner Bio-One North America), 5 uL of DH5-alpha competent E. coli suspension (0.9 OD culture diluted 0.2 OD) was dispensed into columns 1, 2, and 5-48 using the Multidrop Combi dispenser (Thermo Fisher Scientific). 2. Controls and compounds were pin transferred (~23 nL volume) to the assay plates via Wako Pin-tool (Wako Automation, Richmond VA) equipped with a 1536 pin head. The compounds were transferred to columns 5-48 resulting in a final concentration ranging from 0.17nM to 92uM. Daunomycin was used as a control in various concentrations (1mM working concentration; 1:2 dilution; 16 points; n=2; column 2, rows) for a final concentration range of 0.2 nM to 9.2 uM. 3. The assay plates were incubated overnight at 37C, 5% CO2, 95% humidity. 4. 2.5 uL of BacTiterGlo solution (Promega) was then added to the assay plates (column 1-48, rows 1-32). The assay plates were incubated at room temperature for 20 min. 5. Luminescence signal was acquired via the ViewLux plate reader using a clear emission filter, 2 second exposure and 2x binning settings.

Row | Structure (SMILES) | viability signal change, negative = cytotoxic | outcome
1 | CC(=O)O[C@H]1c2ccccc2-c2c3c(cc4c2[C@@H]1N(C(C)=O)CC4)OCO3 | 13.9% | 
2 | COc1cc(/C=C/C(=O)OC[C@@H](Cc2ccc(O)c(OC)c2)[C@@H](COC(=O)/C=C/c2ccc(O)c(OC)c2)Cc2ccc(O)c(OC)c2)ccc1O |  | inactive
3 | C[C@@]12CCC[C@@](C)(C(=O)O)[C@H]1CC[C@@]13C[C@@H](CC[C@H]12)[C@](C)(O)C3 | 0.869% | 
4 | O=C1CC(c2ccc(O)cc2)Oc2cc(O)cc(O)c21 (stereo not given) | 14.6% | 
5 | COc1ccc(-c2oc3cc(OC)cc(OC)c3c(=O)c2O)cc1 |  | inactive
6 | C/C(=C\[C@H](C)C(=O)C[C@H](O)CC1CC(=O)NC(=O)C1)[C@@H]1OC(=O)CCCC/C=C/C[C@@H](O)[C@@H]1C |  | inactive
7 | C=CC(CCCCC)C1C(=O)NC(=O)C1C(=O)C1C2C(C)CC(C(=O)O)CC2CC1(O)C(=O)/C=C/C (stereo not given) | 4.43% | 
8 | CN1C(=O)C(=O)N2C(=C[C@]3(c4c[nH]c5ccccc45)c4ccccc4N[C@H]23)C1=O |  | inactive
9 | C=C[C@]1(C)CC[C@@H]([C@H](C)C(=O)CC=C(C)C)O1 |  | inactive
10 | C/C1=C/[C@@H](C)[C@H](O)C/C=C/CC/C=C/C(=O)O[C@@H]1[C@H](C)C(=O)CCCC1CC(=O)NC(=O)C1 | 20% | 
11 | CN1CC[C@]2(c3cccc4c3N[C@H]3N(C)CC[C@@]43[C@]34CCN(C)[C@H]3Nc3ccccc34)c3ccccc3N[C@H]12 | 29.9% | 
12 | O=C1c2c(O)cc(O)cc2OC(c2ccc(O)cc2)C1O (stereo not given) | 3.65% | 
13 | C=C(Cl)[C@](Cl)(CBr)CC[C@@H](Br)C(C)(C)Cl | 0.305% | 
14 | CO/C=C/C(=O)c1cc2cnc3c(N)cc(=NC(=O)C(C)C)c([nH]1)c23 | 6.59% | 
15 | C/C=C1/C2=CCCN3C(=O)O[C@H]([C@H]1O)[C@H]23 | 14.4% | 
16 | C/C=C(/C)c1cc(O)c(C)c2c1Oc1cc(O)cc(C)c1C(=O)O2 |  | inactive
17 | C=C[C@@]1(C)CC[C@@H]([C@H](C)C(=O)/C=C/C(C)(C)O)O1 | 3.5% | 
18 | COc1ccc([C@@H]2CC(=O)c3c(cc(O)c(C/C=C(\C)CCC=C(C)C)c3O)O2)cc1 | 8.04% [at 9.19 µM] | 
19 | C/C(=C\[C@H](C)C(=O)/C=C/CC1CC(=O)NC(=O)C1)[C@@H]1OC(=O)/C=C/CC/C=C/C[C@@H](O)[C@@H]1C |  | inactive
20 | C/C=C/[C@H]1[C@H]2C(=O)c3c(O)c(C)c(O)c(C)c3[C@]1(C(=O)O)C(=O)C=C2C |  | inactive

Row | Structure (SMILES) | viability signal change, negative = cytotoxic | outcome
21 | COc1ccc([C@@H]2c3cc4c(cc3C(=O)C(C)C2C)OCO4)cc1OC (stereo not given in full) |  | inactive
22 | COc1cc2c(c(O)c1O)C(=O)c1c(coc1C)C2=O | 4.13% | 
23 | CC(C)=CCCC(C)(O)[C@H]1CC=C(C)C(O)C1 (stereo not given in full) | 9.52% | 
24 | C=C1C(=O)O[C@H]2[C@H]1CCC(C)=C1CC[C@@](C)(O)[C@@H]12 | 14.9% | 
25 | C/C1=C/[C@@H](C)[C@H](O)[C@@H](O)/C=C/CC/C=C/C(=O)O[C@@H]1[C@H](C)C(=O)CCCC1CC(=O)NC(=O)C1 | 4.27% | 
26 | CC(C)[C@]12CC[C@@]3(C)[C@H](C)CC[C@H](O)[C@@]3(CC1)c1cc3c(cc12)[nH]c1ccccc13 |  | inactive
27 | CC(=O)N[C@H](C)c1nc(/C=C/C=C/C(=O)CC2CC(=O)CC[C@]2(C)O)cs1 (stereo not given in full) | 5.16% | 
28 | C/C(=C\[C@H](C)C(=O)C[C@H](O)CC1CC(=O)NC(=O)C1)[C@@H]1OC(=O)CCCC/C=C/[C@@H](O)C[C@@H]1C |  | inactive
29 | CCC(=O)N[C@@H](C[C@H](C)C(Cl)(Cl)Cl)C(=O)N1C(=O)C=C(OC)[C@@H]1CC(C)C |  | inactive
30 | COC12OC1(C13OC1(OC)C(=O)c1cc4cc(C)oc(=O)c4c(O)c1C3O)C(O)c1c(cc3cc(C)oc(=O)c3c1O)C2=O (stereo not given) | 13.9% | 
31 | CO[C@H]1/C=C/CCCCC(=O)O[C@@H](/C(C)=C/[C@H](C)C(=O)C[C@H](O)CC2CC(=O)NC(=O)C2)[C@@H](C)C1 | 21.9% | 
32 | CO[C@@H](C[C@@H](C)[C@@H](O)/C=C/C=C/CNC(=O)C(C)(C)[C@H](O)\C(C)=C/C=C\C=C\Cc1cnco1)[C@]1(O)[C@@H](C)C(=O)N(C)[C@@]12COC2=O | 13.8% | 
33 | C[C@@]12C[C@@H](C[C@@H]3C(=O)O[C@@H](c4ccoc4)[C@H](OC(=O)c4ccccc4)[C@@H]31)OC2=O |  | inactive
34 | O=C1CC(c2ccc(O)cc2)Oc2cc(O)ccc21 (stereo not given) | -2.73% | 
35 | COc1ccc([C@@H]2c3cc4c(cc3C[C@H](C)C2C)OCO4)cc1OC (stereo not given in full) | 32% | 
36 | CC(C)C[C@@H]1c2c(O)c(C=O)c(O)c(C=O)c2O[C@]2(C)C=C[C@@H](C(C)C)C[C@H]12 | 0.737% | 
37 | CC1(C)CC[C@]2(CO)CC[C@]3(C)C(=CCC4[C@@]5(C)CC[C@H](O)C(C)(C)C5CC[C@]43C)C2C1 (stereo not given in full) |  | inactive
38 | COc1ccc2[nH]c3c(c2c1)CCN1C[C@H]2C[C@@H](OC(=O)c4cc(OC)c(OC)c(OC)c4)[C@H](OC)[C@@H](OC)[C@H]2C[C@H]31 | 27.7% | 
39 | O=C1CC2OCC=C3CN4C5CC3C2[C@@H]2N1c1ccccc1[C@]52C[C@@H]4C1=C[C@H]2C3CC4N(CC[C@@]45c4ccccc4N(C1=O)[C@@H]25)C/C3=C/CO (stereo not given in full) | 8.65% | 
40 | C=C1CCC2C(C)(C(=O)O)CCC(CC/C(C)=C/C(=O)NC(CCC(N)=O)C(=O)O)[C@@]2(C)C1 (stereo not given in full) |  | inactive
